Measured values published in PubChem BioAssay (Tox21).
Results filed as inconclusive are left out. Calls of active or inactive are those of the source. The call rests on the fitted dose curve; in most records, active means well fitted curve in the direction sought with a large enough effect in the repeat runs; inconclusive means weak or mixed curves; inactive means no such curve, though single readings can be large; an effect the other way counts as inactive or inconclusive.

What was measured:
[1] = qHTS RealTime-Glo MT Cell Viability Assay in HepG2 cells - 40 hour (AID 1224870); further: nearly all actives have a fitted effect of over 50% in size
Method in brief: (§1)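 HepG2 cells (600/well) mixed with RealTime-Glo MT reagent, settled 5 h at 37 C/5% CO2 before compound addition. Nonlytic NanoLuc luminescence from viable-cell prosubstrate reduction read repeatedly during 40 h treatment at 37 C.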

[2] = A CellTox Green Cytotoxicity Assay to monitor cytotoxicity in HEK293 cells - 40 hour (AID 1224871); further: nearly all actives have a fitted effect of over 45% in size
Method in brief: (§2)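 HEK293 cells premixed with CellTox Green dye were seeded at 600 cells/well and left 5 h at 37 C/5% CO2 before pin transfer of 23 nL compound in DMSO. Fluorescence from dye bound to dead-cell DNA was read during 40 h treatment.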

[3] = qHTS RealTime-Glo MT Cell Viability Assay in HEK293 cells - 16 hour (AID 1224872); further: top concentration of the series differs between compounds; nearly all actives have a fitted effect of over 50% in size
Method in brief: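 Nonlytic real-time viability readout: viable cells convert prosubstrate to NanoLuc substrate, giving luminescence proportional to live cell number. HEK293, 600 cells/well, compound added after 5 h, continuous culture at 37 C.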

[4] = qHTS RealTime-Glo MT Cell Viability Assay in HepG2 cells - 8 hour (AID 1224873); further: nearly all actives have a fitted effect of over 55% in size
Method in brief: as §1

[5] = qHTS RealTime-Glo MT Cell Viability Assay in HEK293 cells - 40 hour (AID 1224874); settings: RealTime-Glo luminescence; max response: stronger effect = lower value; further: nearly all actives have a fitted effect of over 50% in size
Method in brief: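 HEK293 cells mixed with RealTime-Glo reagents (NanoLuc plus cell-permeant prosubstrate) at 600 cells/well, preincubated 5 h at 37 C/5% CO2, then given 23 nL compound in DMSO. Nonlytic luminescence from viable cells was read at 0, 8, 16, 24, 32 and 40 h.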

[6] = A CellTox Green Cytotoxicity Assay to monitor cytotoxicity in HEK293 cells - 24 hour (AID 1224875); further: series mostly up to about 77 µM; nearly all actives have a fitted effect of over 45% in size
Method in brief: as §2

[7] = A CellTox Green Cytotoxicity Assay to monitor cytotoxicity in HepG2 cells - 16 hour (AID 1224876); further: nearly all actives have a fitted effect of over 45% in size
Method in brief: (§3)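 HepG2 cells were seeded together with the CellTox Green dye at 600 cells/well, left 5 h at 37 C/5% CO2, then given compounds in DMSO. Fluorescence from dye bound to dead-cell DNA was read repeatedly over 40 h of treatment at 37 C.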

[8] = qHTS RealTime-Glo MT Cell Viability Assay in HepG2 cells - 32 hour (AID 1224877); further: nearly all actives have a fitted effect of over 55% in size
Method in brief: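 Luminescence read-out: viable HepG2 cells reduce a prosubstrate to a NanoLuc substrate, giving a signal proportional to live cell number. Reads taken at 0, 8, 16, 24, 32 and 40 h of compound exposure at 37 C.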

[9] = A CellTox Green Cytotoxicity Assay to monitor cytotoxicity in HepG2 cells - 24 hour (AID 1224878); further: nearly all actives have a fitted effect of over 45% in size
Method in brief: as §3

[10] = A CellTox Green Cytotoxicity Assay to monitor cytotoxicity in HepG2 cells - 40 hour (AID 1224879); further: nearly all actives have a fitted effect of over 40% in size
Method in brief: as §3
On the % scale 0 is the no-effect control and ±100 the full control effect.

CCCNC(C)(C)COC(=O)c1ccccc1
inactive: Potency [1] | Potency [2] | Potency [3] | outcome [4] | max response [5] 2.27% | Potency [6] | Potency [7] | Potency [8] | Potency [9] | Potency [10]

N#Cc1ccc(C(c2ccc(C#N)cc2)n2cncn2)cc1
inactive: Potency [1] | Potency [2] | Potency [3] | outcome [4] | max response [5] -0.518% | Potency [6] | Potency [7] | Potency [8] | Potency [9]

OCCN(CCO)c1ccccc1
inactive: Potency [1] | Potency [2] | Potency [3] | outcome [4] | max response [5] 1.89% | Potency [6] | Potency [7] | Potency [8] | Potency [9]

O=c1oc2c(O)c(O)cc3c(=O)oc4c(O)c(O)cc1c4c23
inactive: activity change, negative = cytotoxic [1] -12.4% [at 15.8 µM] | cytotoxicity increase [2] 16.8% [at 15.8 µM] | activity change, negative = cytotoxicity [3] -3.75% [at 15.8 µM] | viability change, negative = cytotoxic [4] 0.835% [at 15.8 µM] | max response [5] -22.4% | activity change [6] 21.9% [at 15.8 µM, stronger effect = higher value] | cytotoxicity increase [7] 1.02% [at 15.8 µM] | activity change, negative = cytotoxic [8] -12.3% [at 15.8 µM] | cytotoxicity [9] 4.4% [at 15.8 µM]

O=C(CC(=O)C(F)(F)F)c1ccccc1
inactive: Potency [1] | Potency [2] | Potency [3] | outcome [4] | max response [5] -4.62% | Potency [6] | Potency [7] | Potency [8] | Potency [9]

Cc1cc2c(s1)Nc1ccccc1N=C2N1CCN(C)CC1
inactive: Potency [1] | Potency [2] | Potency [3] | outcome [4] | max response [5] 3.41% | Potency [6] | Potency [7] | Potency [8] | Potency [9]

C[C@@H](N)C(=O)O
inactive: Potency [1] | Potency [2] | Potency [3] | outcome [4] | max response [5] 1.04% | Potency [6] | Potency [7] | Potency [8] | Potency [9] | Potency [10]

CC(C)S
inactive: Potency [1] | Potency [2] | Potency [3] | outcome [4] | max response [5] 0.674% | Potency [6] | Potency [7] | Potency [8] | Potency [9]

NC/C=C/C(=O)O
inactive: Potency [1] | Potency [2] | Potency [3] | outcome [4] | max response [5] 2.11% | Potency [6] | Potency [7] | Potency [8] | Potency [9]

COc1ccc(S(=O)(=O)Nc2nnc(CC(C)C)s2)cc1
inactive: Potency [1] | Potency [2] | Potency [3] | outcome [4] | max response [5] 6.93% | Potency [6] | Potency [7] | Potency [8] | Potency [9]

CCCCC(=O)O[C@]1(C(=O)CO)[C@H](C)C[C@H]2[C@@H]3CCC4=CC(=O)C=C[C@]4(C)[C@@]3(F)[C@@H](O)C[C@@]21C
inactive: Potency [1] | Potency [2] | Potency [3] | outcome [4] | max response [5] 0.0182% | Potency [6] | Potency [7] | Potency [8] | Potency [9]

CCC/C=C/CO
inactive: Potency [1] | Potency [2] | Potency [3] | outcome [4] | max response [5] 0.426% | Potency [6] | Potency [7] | Potency [8] | Potency [9]
